# Assay results: PubChem BioAssay (NCATS)
# Inconclusive results are not listed. Entries that show only a call come without a potency. Active and inactive are the calls of the source. Calls follow the shape of the dose curve; as a rule, active = well fitted inhibition curve with a large enough effect; inconclusive = small, poorly fitted or top-dose-only effect; inactive = flat fitted curve, though single readings scatter.
# How the values were obtained:
# Assay in all cases: qHTS profiling for inhibitors of Plasmodium falciparum proliferation (AID 504749); also: nearly all actives have a fitted effect of over 60% in size
# Conditions in all cases: P. falciparum in erythrocytes, SYBR Green DNA, 72 h; series mostly up to 28.7 µM
# CP256 = tested on: CP256
# Summary of the method: (§1)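 SYBR Green fluorescence (ex 485 nm, em 535 nm) reports parasite DNA after 72 h compound exposure of infected red cells at 0.3% parasitemia, 2.5% hematocrit; signal normalized to 0.29 uM artemisinin and vehicle wells.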
# CP260 = tested on: CP260
# Summary of the method: as §1
# CP265 = tested on: CP265
# Summary of the method: as §1
# CP269 = tested on: CP269
# Summary of the method: as §1
# CP286 = tested on: CP286
# Summary of the method: as §1
# CP291 = tested on: CP291
# Summary of the method: as §1
# CP262 = tested on: CP262
# Summary of the method: as §1
# CP266 = tested on: CP266
# Summary of the method: as §1
# CP268 = tested on: CP268
# Summary of the method: as §1
# CP297 = tested on: CP297
# Summary of the method: as §1
# Potency is read from the fitted curve at half-maximal effect.
SMILES,Potency (CP256),Potency (CP260),Potency (CP265),Potency (CP269),Potency (CP286),Potency (CP291),Potency (CP262),Potency (CP266),Potency (CP268),Potency (CP297)
O.O.O.O.O.O.O.O=S(=O)([O-])[O-].[Co+2],8.91 µM (active),10 µM (active),11.2 µM (active),7.57 µM (active),10 µM (active),9.53 µM (active),–,–,–,–
O=C1N=C2SCCN2C(=O)C1Cc1ccc(Cl)cc1 (stereo unspecified),inactive,–,inactive,inactive,inactive,inactive,inactive,inactive,inactive,inactive
CN(Cc1ccccc1)Cc1ccccc1,inactive,–,inactive,inactive,inactive,inactive,inactive,inactive,inactive,inactive
CC(C)=CCC/C(C)=C/C=C/C(C)=C/C=C/C(C)=C/C=C/C=C(C)/C=C/C=C(C)/C=C/C=C(\C)CCC=C(C)C,inactive,inactive,inactive,inactive,inactive,inactive,inactive,–,inactive,inactive
C[Si](C)(C)O[Si](C)(C)C,inactive,inactive,inactive,inactive,inactive,inactive,–,–,inactive,inactive
O=[n+]1ccn([O-])c2ccccc21,inactive,–,inactive,inactive,inactive,inactive,inactive,inactive,inactive,inactive
CCOC(=O)c1c[nH]c2cc(OCC(C)C)c(OCC(C)C)cc2c1=O,0.0708 µM (active),0.0708 µM (active),0.0891 µM (active),–,0.0708 µM (active),0.0757 µM (active),–,–,0.135 µM (active),–
OCCOCCOCCO,inactive,inactive,inactive,–,inactive,–,inactive,–,–,–
CC(=O)NCCCS(=O)(=O)O,inactive,–,inactive,inactive,inactive,inactive,inactive,inactive,inactive,inactive
CCCCC[C@H](O)/C=C/[C@H]1[C@H](O)CC(=O)[C@@H]1C/C=C\CCCC(=O)O,inactive,–,inactive,inactive,inactive,inactive,inactive,inactive,inactive,inactive
C[C@@](Cc1ccc(O)c(O)c1)(NN)C(=O)O,inactive,–,inactive,inactive,inactive,inactive,inactive,inactive,inactive,inactive
Cn1cc(NC(=O)c2cc(NC(=O)c3cc(NC=O)cn3C)cn2C)cc1C(=O)NCCC(=N)N,11.2 µM (active),12.6 µM (active),11.2 µM (active),7.57 µM (active),3.98 µM (active),9.53 µM (active),–,–,9.53 µM (active),–
CC(C)OC(=O)Nc1ccc2nc(-c3cscn3)[nH]c2c1,inactive,inactive,inactive,–,inactive,–,inactive,–,inactive,–
O=[N+]([O-])c1c(Cl)cccc1-c1c[nH]cc1Cl,inactive,–,inactive,inactive,inactive,inactive,inactive,inactive,inactive,inactive
CCN(CC)CCCC(C)Nc1cc(/C=C/c2ccccc2Cl)nc2cc(Cl)ccc12 (stereo unspecified),3.55 µM (active),2 µM (active),2.82 µM (active),3.38 µM (active),1.12 µM (active),2.13 µM (active),–,–,4.26 µM (active),7.57 µM (active)
CCCCC,inactive,inactive,inactive,inactive,inactive,inactive,–,inactive,inactive,inactive
O=P(O)(O)OP(=O)(O)O,inactive,inactive,–,inactive,inactive,inactive,inactive,inactive,inactive,inactive
CCC(C(=O)NC(N)=O)c1ccccc1 (stereo unspecified),inactive,–,inactive,inactive,inactive,inactive,inactive,inactive,inactive,inactive
Cc1cc(-c2ccc(N=Nc3ccc4c(S(=O)(=O)O)cc(S(=O)(=O)O)c(N)c4c3O)c(C)c2)ccc1N=Nc1ccc2c(S(=O)(=O)O)cc(S(=O)(=O)O)c(N)c2c1O,inactive,–,inactive,inactive,inactive,inactive,inactive,inactive,inactive,inactive
O=c1[nH]c(=O)n([C@H]2C[C@H](O)[C@@H](CO)O2)cc1/C=C/Br,inactive,–,inactive,inactive,inactive,inactive,inactive,inactive,inactive,inactive
O=P(O)(O)CP(=O)(O)O,inactive,inactive,–,inactive,inactive,inactive,inactive,inactive,–,inactive

SMILES,Potency (CP256),Potency (CP260),Potency (CP265),Potency (CP269),Potency (CP286),Potency (CP291),Potency (CP262),Potency (CP266),Potency (CP268),Potency (CP297)
O=C(O)[C@H]1C(=CCO)O[C@H]2CC(=O)N12,inactive,inactive,inactive,inactive,inactive,inactive,inactive,–,inactive,inactive
CC[C@H]1OC(=O)[C@H](C)[C@@H](O[C@H]2C[C@@](C)(OC)[C@@H](O)[C@H](C)O2)C(C)[C@@H](O[C@@H]2O[C@H](C)C[C@H](N(C)C)[C@@H]2O)[C@](C)(OC)C[C@@H](C)C(=O)[C@H](C)[C@@H](O)[C@]1(C)O (stereo partly specified),1.26 µM (active),5.62 µM (active),inactive,inactive,8.91 µM (active),inactive,–,inactive,inactive,–
CC12CCC(C[N+](C)(CCC[N+](C)(C)C)C1)C2(C)C (stereo unspecified),inactive,inactive,inactive,inactive,inactive,inactive,–,inactive,inactive,inactive
CCCCCCCCCCCC(=O)N(CCO)CCO,inactive,inactive,inactive,inactive,inactive,inactive,–,inactive,–,inactive
CC(C)NCC(O)COc1ccccc1-n1cccc1 (stereo unspecified),inactive,–,inactive,inactive,inactive,inactive,inactive,inactive,inactive,–
CCN(CC)CCOc1ccc2nc(N(C)C)sc2c1,inactive,inactive,inactive,inactive,inactive,inactive,–,inactive,inactive,inactive
F[Si-2](F)(F)(F)(F)F,inactive,inactive,inactive,inactive,inactive,inactive,–,inactive,inactive,inactive
C[C@H](N)C(=O)N[C@@H](C)P(=O)(O)O,inactive,–,inactive,inactive,inactive,inactive,inactive,inactive,inactive,inactive
CC(C)C1=CC2=CC[C@@H]3[C@](C)(CCC[C@@]3(C)C(=O)O)[C@H]2CC1,inactive,inactive,inactive,–,inactive,–,inactive,–,–,–
Cc1cccc(Nc2ncccc2C(=O)O)c1C,inactive,–,inactive,inactive,inactive,inactive,inactive,inactive,inactive,inactive
CN1CCc2c(c3ccccc3n2Cc2ccccc2)C1,inactive,inactive,inactive,–,inactive,inactive,–,inactive,–,inactive
NC(=O)CC[C@@H]1NC(=O)[C@H](Cc2ccccc2)NC(=O)[C@H](Cc2ccc(O)cc2)NC(=O)[C@@H](N)CSSC[C@@H](C(=O)N2CCC[C@H]2C(=O)N[C@@H](CCCN=C(N)N)C(=O)NCC(N)=O)NC(=O)[C@H](CC(N)=O)NC1=O,inactive,2.24 µM (active),–,inactive,inactive,inactive,inactive,inactive,inactive,inactive
Cc1ncc(C[n+]2csc(CCO)c2C)c(N)n1,–,inactive,inactive,inactive,inactive,inactive,inactive,inactive,inactive,inactive
Cc1nc(NS(=O)(=O)c2ccc(N)cc2)nc(C)c1Br,inactive,–,inactive,inactive,inactive,inactive,–,inactive,inactive,inactive
Cn1c(=O)c2c(ncn2CCOC(=O)C(C)(C)Oc2ccc(Cl)cc2)n(C)c1=O,–,inactive,–,inactive,inactive,inactive,inactive,inactive,inactive,inactive
O=C(OCc1ccccc1)c1cccnc1,–,–,inactive,inactive,–,inactive,inactive,inactive,inactive,inactive
CC(CN(C)C)CN1c2ccccc2Sc2ccc(C(F)(F)F)cc21 (stereo unspecified),–,–,–,–,11.2 µM (active),–,–,inactive,–,–
C#C[C@]1(O)CC[C@@H]2[C@H]3CCC4=CC(=O)CC[C@H]4[C@H]3C(=C)C[C@@]21CC,–,inactive,inactive,0.536 µM (active),inactive,0.426 µM (active),inactive,0.301 µM (active),0.426 µM (active),0.536 µM (active)
Cc1cc(-c2ccc(N=Nc3c(S(=O)(=O)O)cc4cc(S(=O)(=O)O)cc(N)c4c3O)c(C)c2)ccc1N=Nc1c(S(=O)(=O)O)cc2cc(S(=O)(=O)O)cc(N)c2c1O,inactive,–,inactive,inactive,inactive,inactive,inactive,inactive,–,inactive
O=C(CCCN1CCC(C(=O)c2ccc(F)cc2)CC1)c1ccc(F)cc1,inactive,–,inactive,–,–,–,inactive,inactive,–,inactive
CC[C@H]1OC(=O)[C@H](C)[C@@H](O[C@H]2C[C@@](C)(OC)[C@@H](O)[C@H](C)O2)[C@H](C)[C@@H](O[C@@H]2O[C@H](C)C[C@H](N(C)C)[C@H]2O)[C@](C)(O)C[C@@H](C)CN(C)[C@H](C)[C@@H](O)[C@]1(C)O,2.24 µM (active),–,10 µM (active),1.51 µM (active),3.98 µM (active),–,–,–,–,5.36 µM (active)
